Bioassay records from PubChem.
M4 antag – CHRM4 antagonism in calcium assay; CHO-hM4 cells, ACh EC80, Fluo-8 calcium fluorescence; P08173; AID 624125; inhibition, % at 3 µM; 360,000 tested, 0.73% active;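 active = inhibition above its plate's cutoff, the mean inhibition of sample wells plus 3 SD, cut at about 27% in these data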
Target sequence (P08173 whole entry, looked up): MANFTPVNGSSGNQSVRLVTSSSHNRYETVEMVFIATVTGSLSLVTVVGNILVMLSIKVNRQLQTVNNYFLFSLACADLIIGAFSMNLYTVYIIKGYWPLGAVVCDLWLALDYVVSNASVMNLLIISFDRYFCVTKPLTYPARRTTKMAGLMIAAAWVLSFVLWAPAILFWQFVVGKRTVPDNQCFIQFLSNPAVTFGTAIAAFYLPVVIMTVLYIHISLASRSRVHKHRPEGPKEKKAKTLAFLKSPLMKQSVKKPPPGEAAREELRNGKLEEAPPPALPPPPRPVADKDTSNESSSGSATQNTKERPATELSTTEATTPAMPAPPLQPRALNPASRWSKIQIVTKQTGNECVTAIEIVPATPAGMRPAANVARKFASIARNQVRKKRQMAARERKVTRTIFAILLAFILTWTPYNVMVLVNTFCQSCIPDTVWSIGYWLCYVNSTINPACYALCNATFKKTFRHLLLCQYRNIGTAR
CHRM4 agonist – agonists of human muscarinic M4 receptor (CHRM4) | P08173 | CHO-K1 hM4/Gqi5, Fluo-8 calcium fluorescence; vehicle 0%, full acetylcholine response 100% | activation, % at 3 µM | 360,000 tested, 0.14% active;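 active = activation above the run mean over all test wells plus 3 SD, cut at about 32% in these data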;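 also: peak over basal fluorescence ratio per well then scaled between controls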
CHO-K1 Ca PAM – nonselective activator or artifact in parental CHO-K1 calcium assay; ATP EC20, Fluo-8 calcium fluorescence; 0% at ATP EC20, 100% at ATP max; activation, % at 3 µM; 360,000 tested, 0.02% active;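 active = activation above the run cutoff, the mean activation of all test compounds plus 3 SD, cut at about 40% in these data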;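 also: peak over basal fluorescence ratio in a 140 s read after ATP addition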
CHO-K1 Ca antag – nonselective inhibitor or artifact in parental CHO-K1 cells | ATP-induced calcium, Fluo-8 fluorescence | inhibition, % at 3 µM | 360,000 tested, 0.6% active | AID 602250;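 active = inhibition above a per-plate cutoff, the plate's mean sample inhibition plus 3 SD, cut at about 24% in these data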
M1 ag parental – nonselective activator or artifact in parental CHO-K1 cells; Fluo-8 calcium fluorescence; scaled to maximal ATP response, vehicle zero; AID 602248; 360,000 tested, 0.48% active; activation, % at 3 µM; in the data active = activation above about 15%;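 also: untransfected CHO-K1 host cells lacking M1 receptor as counterscreen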
CHRM4 PAM – positive allosteric modulators of human muscarinic M4 receptor; CHO-K1 hM4/Gqi5, Fluo-8 calcium fluorescence, ACh EC20; 0% = ACh EC20, 100% = maximal ACh; P08173; 360,000 tested, 0.4% active; activation, % at 3 µM;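 active = activation above its plate's cutoff, the mean activation of sample wells plus 3 SD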
Large screens that a line does not name were inactive. This is a sample that favours compounds with a hit; in the whole collection about 2% have one here.

O=c1oc2cc(O)ccc2cc1-c1nc2ccccc2o1	CHRM4 agonist 41, M1 ag parental 31
COc1cc(NS(=O)(=O)c2ccc(NC(=S)NC(=O)c3ccco3)cc2)ncn1	M1 ag parental 18
O=C(Nc1cccnc1)c1ccc(Cl)c(S(=O)(=O)N2CCc3ccccc32)c1	none
CCOc1ccc(C(C(=O)NCC2CCCO2)N(C(=O)c2snc(C(N)=O)c2N)c2ccccc2F)cc1 (stereo not drawn)	CHO-K1 Ca antag 39.6
COc1ccc(CCNC(=S)Nc2ccc(S(=O)(=O)Nc3ncccn3)cc2)cc1OC	none
O=C1CN(C(=O)c2cc3ccccc3oc2=O)C(c2ccccc2)c2cc(F)ccc2N1 (stereo not drawn)	none
CC(=O)OCCn1c2nc(=O)[nH]c(=O)c-2nc2cc(C)c(C)cc21	M4 antag 37, CHRM4 agonist 229, CHO-K1 Ca antag 38, M1 ag parental 186
O=C(O)c1ccc2c(c1)C(=O)N(CCc1ccccc1)C2=O	none
COc1cccc(CN(C)C(=O)c2cc(-c3cccs3)nc3ccccc23)c1	CHO-K1 Ca antag 27.2
CC(C)CCN1CCN(Cc2cccc(-n3cccn3)c2)CC1CCO (stereo not drawn)	none
CC1(C)[C@H]2CC=C(CN3CCC(N4CCC(C(=O)N5CCCC5)CC4)CC3)[C@@H]1C2	M4 antag 55.8
Cc1cc(C)nc(-n2nc(C)c(Sc3ccc(F)cc3)c2N)n1	CHRM4 PAM 23
Clc1ccc2c(c1)-c1[nH]ncc1CS2	none
Cc1ccc(NN2C(=O)C=C(c3ccc(Cl)cc3)C2=O)cc1	M4 antag 70, CHO-K1 Ca antag 31
CCCC(=O)Nc1nnc(Cc2ccccc2)s1	CHO-K1 Ca antag 30.9
COc1ccc(-c2[nH]ncc2C=O)cc1	none
OCCNc1ncnc2c1ncn2[C@H]1CN(Cc2ccc(-c3ccccc3)cc2)C[C@@H](CO)O1	none
COc1cc(C(=O)Nc2ccc(-n3cnnn3)c(C)c2)cc(OC)c1OC	CHO-K1 Ca antag 24.4
N#Cc1c(-c2ccccc2)nc(SCC(=O)Nc2ccccc2)[nH]c1=O	none
O=C(CSc1nnc(-c2cccnc2)n1-c1ccc(SC(F)F)cc1)N1CCCc2ccccc21	CHO-K1 Ca antag 24
O=[N+]([O-])c1ccc(-[n+]2ccc3ccccc3c2)c([N+](=O)[O-])c1	none
COc1ccccc1NC(=O)c1cc(S(=O)(=O)N2CCCCCC2)ccc1F	CHRM4 agonist 34.3, CHRM4 PAM 30.0
CCn1c(SCCOc2ccc(Cl)cc2)nnc1-c1cccs1	none
NC(=O)c1ccc(NC(=O)CS(=O)(=O)c2cn(CC(=O)N3CCCC3)c3ccccc23)cc1	none
O=C(Nc1c(F)cccc1F)c1cnc(N2CCN(c3ccccn3)CC2)c2ccccc12	CHO-K1 Ca antag 29.6
CCS(=O)(=O)c1ccc2oc(SCC(=O)Nc3ccc(OC)cc3OC)nc2c1	none
CCOC(=O)c1nn(-c2ccc(C)cc2)c(=O)c2c(N)scc12	CHO-K1 Ca antag 33
Cc1nn(C)c(NC(=O)c2ccc([N+](=O)[O-])cc2)c1Cl	none
COc1cc(CNCc2ccccc2)cc(Cl)c1OC	none
O=C(CNC(=O)N1CC(=O)Nc2ccccc21)NCCCc1ccccc1	none
CC(C)(C)c1ccc(C(=O)Nc2c3c(nn2C(C)(C)C)CS(=O)(=O)C3)cc1	none
COc1ccc(N=Cc2oc3ccc4ccccc4c3c2O)cc1	M1 ag parental 24
CCS(=O)(=O)c1ccc2oc(SCC(=O)NC(C)C3CC4CCC3C4)nc2c1 (stereo not drawn)	CHO-K1 Ca antag 25
CCOCCc1nnc(NC(=O)c2cc(OC)c(OC)cc2[N+](=O)[O-])s1	none
Cc1onc(-c2ccccc2Cl)c1C(O)c1ccc(F)cc1 (stereo not drawn)	none
O=C(CCc1nc2sc3c(c2c(=O)[nH]1)CCCC3)Nc1cccc(Cl)c1	none
CCc1ccc(Cn2ncc3c(C(=O)O)cc(C)nc32)cc1	M4 antag 34
Cc1ccc(-n2nnnc2CNC(=O)c2ccc3c(c2)OCO3)cc1C	M4 antag 62.8
Cc1ccc(S(=O)(=O)N2CCOCC2)cc1C(=O)NCc1cccs1	CHO-K1 Ca antag 25.3
N#CC(C#N)=C1C=CC=CN1/C(=C\c1ccco1)C(=O)c1ccc(Br)cc1	M4 antag 68.6
CCCCNC(=O)CNC(=O)c1nn(-c2ccc(OC)c(Cl)c2)c(=O)c2ccccc12	none
CCOC(=O)C1=CCN(S(=O)(=O)c2ccc(C)cc2)C1c1cccc(Cl)c1 (stereo not drawn)	CHO-K1 Ca antag 29
CCN(C[C@H]1N[C@@](Cc2ccccc2)(C(=O)OC)[C@H]2C(=O)N(C)C(=O)[C@@H]12)C(=O)c1ccccc1	none
CCn1c(=NC(=O)C2COc3ccccc3O2)sc2c(OC)ccc(OC)c21 (stereo not drawn)	M4 antag 36.4
O=C(COC(=O)c1cc([N+](=O)[O-])ccc1N1CCOCC1)NCc1ccc(F)cc1	none
COc1ccc(CCNC(=O)c2ccc(CSc3ccc(Cl)cc3)o2)cc1OC	M4 antag 30
COc1ccc(Nc2nc(-c3cccs3)nc3ccccc23)cc1S(=O)(=O)N1CCOCC1	M4 antag 28.7
S=C1NC[C@H](Cc2ccccc2)N1CC1CCN(CCCCc2ccccc2)CC1	M4 antag 28
Cc1nc2ccccn2c1C(=O)OCC#N	none
COC(=O)c1ccc(Sc2ccc(C)cc2)c(N)c1	none
Cc1cccc(CS(=O)(=O)c2ncc(Cl)c(C(=O)Nc3c(C)cccc3C)n2)c1	none
CC(=O)C[C@@H](O)CC(=O)[C@@H]1OC(=O)CC/C=C\Cc2ccccc21	CHRM4 PAM 25.8
CCCNC(=O)C1(C)CCCN(C(=O)Cc2ccc3ccccc3c2)C1 (stereo not drawn)	none
COC(=O)c1cc(OC(=O)CCc2ccc(OC)c(OC)c2)cc(C(=O)OC)c1	none
COc1ccc(C(=O)NC[C@H]2O[C@@H](n3cnc4c(N)ncnc43)[C@H](O)[C@@H]2O)cc1OC	none
Cc1ccc(S(=O)(=O)n2ccc3c2CCCC3=O)cc1	M4 antag 27.3
COc1ccc2[nH]c(=O)c(CN(Cc3cccs3)S(=O)(=O)c3cccc4nsnc34)cc2c1	none
Cc1nc2ccc(NC(=O)[C@@H](NC(=O)c3c(F)cccc3F)C(C)C)cc2s1	none
CN(C)S(=O)(=O)c1cccc(CSCc2cccc(S(=O)(=O)N(C)C)c2)c1	CHO-K1 Ca antag 50.3, M1 ag parental 17.7
CCN1CCN(C(=O)c2ccc3c(Cl)c4c(nc3c2)CCCC4)CC1	none
COc1ccc(-n2nc(C(=O)NCC(=O)Nc3cc(OC)c(OC)c(OC)c3)c3ccccc3c2=O)cc1	none
O=C1CSC(c2ccccn2)N1c1ccc(Br)cc1 (stereo not drawn)	M4 antag 60.6
